# Test results published in PubChem BioAssay (NCATS).
# Unmarked numbers belong to inactive results. Records with an inconclusive call do not appear. Entries that show only a call come without a potency. Calls of active or inactive are those of the source. Unless noted, calls come from the whole dose curve; as a rule, active = well fitted curve in the direction sought with a large enough effect; inconclusive = small, poorly fitted or top-dose-only effect, or another doubt; inactive = no such curve, though single readings can be large; an effect the other way counts as inactive or inconclusive. Numbered stars: 1 amine (or outer) side, 2 acyl side, 3 side chain; on linkers, the order of the positions; unused ones are H or OH. Bridge positions count the residues as written; N and C are the ends. Square brackets hold non-standard residues; d marks the D form. Peptide text beside a SMILES is read from it. * marks the point of attachment. ξ: configuration not given here. ΔAla(Z-3-ureido) = NC(=O)N/C=C(\N)C(=O)O; X2 = NC1=NC(O)CC(C(N[*:1])C(=O)[*:2])N1; ξβ3hOrn = NCCCC(N)CC(=O)*; Dap = NC[CH](N)C(=O)O
# Columns and labels:
# [1] = S16 Schwann cell viability assay (CellTiter-Glo assay) (AID 624031); details: S16 rat Schwann cells viability, 24 h; series mostly up to 57.5 µM;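 note: native untransfected S16 rat Schwann cells; nearly all actives have a fitted effect of over 70% in size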
# Method in brief: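 Counter-screen for cytotoxicity: parental S16 rat Schwann cells lacking the PMP22 reporters, treated 24 h with compound, viability from cellular ATP by CellTiter-Glo luminescence, normalized to DMSO (0%) and no-cell wells.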
# 3D7 = assay: qHTS profiling for inhibitors of Plasmodium falciparum proliferation (AID 504749); note: nearly all actives have a fitted effect of over 60% in size; details: P. falciparum in erythrocytes, SYBR Green DNA, 72 h; series mostly up to 28.7 µM
# Method in brief: (§1)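 SYBR Green fluorescence of parasite DNA, read after lysis and overnight dark incubation, measured growth over 72 h in erythrocyte culture at 0.3% parasitemia and 2.5% hematocrit. Data normalised to DMSO and 0.29 uM artemisinin, with plate-drift correction.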
# CP260 = assay: as above; details: P. falciparum in erythrocytes, SYBR Green DNA, 72 h; series mostly up to 28.7 µM
# Method in brief: as §1
# DIV14 = assay: as above; details: P. falciparum in erythrocytes, SYBR Green DNA, 72 h; series mostly up to 28.7 µM
# Method in brief: as §1
# DIV17 = assay: as above; details: P. falciparum in erythrocytes, SYBR Green DNA, 72 h; series mostly up to 28.7 µM
# Method in brief: as §1
# GB4 = assay: as above; details: P. falciparum in erythrocytes, SYBR Green DNA, 72 h; series mostly up to 28.7 µM
# Method in brief: as §1
# ICS = assay: as above; details: P. falciparum in erythrocytes, SYBR Green DNA, 72 h; series mostly up to 28.7 µM
# Method in brief: as §1
# W2 = assay: as above; details: P. falciparum in erythrocytes, SYBR Green DNA, 72 h; series mostly up to 28.7 µM
# Method in brief: as §1
# [2] = target: Cytochrome P450 3A4 (Homo sapiens) (UniProt P08684); assay: qHTS Assay for Activators of Cytochrome P450 3A4 (AID 885); details: recombinant CYP3A4, Luciferin-PPXE luminescence, 60 min; series mostly up to 57.1 µM; note: nearly all actives have a fitted effect of over 65% in size
# Chain of Cytochrome P450 3A4 (Homo sapiens) (P08684 whole entry, looked up): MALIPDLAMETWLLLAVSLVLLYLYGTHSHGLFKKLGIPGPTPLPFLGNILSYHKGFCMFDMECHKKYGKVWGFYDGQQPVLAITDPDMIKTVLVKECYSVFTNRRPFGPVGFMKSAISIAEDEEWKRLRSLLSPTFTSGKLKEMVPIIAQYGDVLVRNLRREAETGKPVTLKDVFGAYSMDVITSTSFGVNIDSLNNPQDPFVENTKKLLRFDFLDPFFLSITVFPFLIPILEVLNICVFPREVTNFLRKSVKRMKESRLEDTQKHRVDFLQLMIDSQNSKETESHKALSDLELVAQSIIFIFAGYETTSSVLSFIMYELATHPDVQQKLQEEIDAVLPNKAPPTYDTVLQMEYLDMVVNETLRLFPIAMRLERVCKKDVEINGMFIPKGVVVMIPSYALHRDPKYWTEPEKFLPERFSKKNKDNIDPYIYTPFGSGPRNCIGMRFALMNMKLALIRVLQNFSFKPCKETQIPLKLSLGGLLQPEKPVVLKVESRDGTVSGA
# Method in brief: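 Human CYP3A4 dealkylates Luciferin-PPXE to luciferin, which luciferase detection converts to light. Substrate was at its KM (25uM), buffer 200mM KPO4, reaction 60 min at RT.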
# [3] = target: Cytochrome P450 2D6 (Homo sapiens) (UniProt P10635); assay: qHTS Assay for Inhibitors and Substrates of Cytochrome P450 2D6 (AID 891); details: recombinant CYP2D6, luciferin-ME EGE luminescence; series mostly up to 11.4 µM;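 note: luciferin methyl ether substrate demethylated by CYP2D6 with NADPH regeneration; nearly all actives have a fitted effect of over 60% in size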
# Chain of Cytochrome P450 2D6 (Homo sapiens) (P10635 whole entry, looked up): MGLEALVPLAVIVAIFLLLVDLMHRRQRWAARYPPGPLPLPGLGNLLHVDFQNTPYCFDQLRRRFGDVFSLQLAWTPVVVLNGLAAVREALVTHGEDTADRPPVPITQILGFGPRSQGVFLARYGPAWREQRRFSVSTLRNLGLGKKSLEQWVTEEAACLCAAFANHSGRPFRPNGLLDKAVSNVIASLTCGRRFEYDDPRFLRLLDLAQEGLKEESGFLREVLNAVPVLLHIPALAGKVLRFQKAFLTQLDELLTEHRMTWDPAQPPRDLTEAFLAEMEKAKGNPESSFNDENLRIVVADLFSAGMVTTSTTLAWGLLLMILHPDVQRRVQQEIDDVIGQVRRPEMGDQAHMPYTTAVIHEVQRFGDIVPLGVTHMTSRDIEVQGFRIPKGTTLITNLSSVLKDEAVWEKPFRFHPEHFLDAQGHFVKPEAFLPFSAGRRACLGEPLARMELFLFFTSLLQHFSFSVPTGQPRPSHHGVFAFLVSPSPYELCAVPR
# Method in brief: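 Luminescent read-out of luciferin formed by 5 nM human CYP2D6 demethylating 30 uM Luciferin-ME EGE (Km level) over 60 min at room temperature after NADPH regeneration addition. Data normalized to full inhibition by 1.43 uM quinidine.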
# [4] = S16 Schwann cell PMP22 intronic element beta-lactamase assay (AID 624044; calls by dose curve; note: nearly all actives have a fitted effect of over 15% in size); details: S16 rat Schwann cells, PMP22 element beta-lactamase FRET, 24 h; series mostly up to 38.3 µM
# Method in brief: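 Beta-lactamase reporter under a PMP22 intronic regulatory element in stable S16 rat Schwann cells; 24 h compound exposure. 460 nm blue signal normalized between DMSO (0%) and potassium clavulanate, with 535 nm FRET tracking viability; curves classed by r2 and response.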
# [5] = target: Cytochrome P450 3A4 (Homo sapiens) (UniProt P08684); assay: qHTS Assay for Inhibitors and Substrates of Cytochrome P450 3A4 (AID 884); details: recombinant CYP3A4, Luciferin-PPXE luminescence; series mostly up to 57.1 µM; note: nearly all actives have a fitted effect of over 50% in size; note: potency is the fitted concentration of half-maximal effect
# Method in brief: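 Luminescent readout of luciferin produced by CYP3A4 (20 nM) dealkylation of Luciferin-PPXE, 25 uM (its KM). NADPH-driven reaction ran 60 min at RT after 10 min compound preincubation; data scaled to 57 uM ketoconazole as 100% inhibition.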
# [6] = target: DNA dC->dU-editing enzyme APOBEC-3G (Homo sapiens) (UniProt Q9HC16); assay: qHTS for inhibitors of Vif-A3G interactions: Validation (AID 588379); details: Vif-A3G protein interaction assay; series mostly up to 46.1 µM
# Chain of DNA dC->dU-editing enzyme APOBEC-3G (Homo sapiens) (Q9HC16 whole entry, looked up): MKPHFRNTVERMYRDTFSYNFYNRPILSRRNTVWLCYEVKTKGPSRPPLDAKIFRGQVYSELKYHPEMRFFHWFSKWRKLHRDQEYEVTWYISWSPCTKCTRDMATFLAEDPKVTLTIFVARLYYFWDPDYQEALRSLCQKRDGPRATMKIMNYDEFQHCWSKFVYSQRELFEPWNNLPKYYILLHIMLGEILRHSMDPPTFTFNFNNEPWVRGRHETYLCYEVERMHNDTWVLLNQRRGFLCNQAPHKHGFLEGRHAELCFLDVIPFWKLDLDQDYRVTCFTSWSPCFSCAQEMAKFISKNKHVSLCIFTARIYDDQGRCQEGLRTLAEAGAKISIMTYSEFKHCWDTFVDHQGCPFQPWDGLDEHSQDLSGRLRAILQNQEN
# Method in brief: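 Yellow fluorescence (Ex 488, Em 500-530) of Vif-coexpressing HeLa A3G-eYFP cells, scanned by Acumen cytometer, reports blocked A3G degradation. Cells plated at 700/well overnight at 37 deg C before compound addition, then a further overnight compound incubation at 37 deg C.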
# [7] = Confirmation and Secondary Assay for Modulators of Hemoglobin Beta Chain Splicing at IVS2 654 locus (AID 910); details: HeLa EGFP-654 splicing reporter, GFP fluorescence, 48 h; series mostly up to 46.1 µM;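 note: HeLa cells stably carrying EGFP split by mutant beta-globin IVS2-654 intron; per-well total GFP intensity by laser scanning cytometry after 2-day treatment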
# Method in brief: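 Readout: per-well total peak green fluorescence (488 nm ex, 500–520 nm em) from objects 5–250 µm, reflecting correct splicing of an EGFP-654 reporter. Compounds were applied for 2 days at 37 °C to overnight-plated HeLa EGFP-654 cells; controls were DMSO and 500 nM IVS2-654 PNA.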
# [8] = Confirmation and Secondary Assay for Modulators of Hemoglobin Beta Chain Splicing at IVS2 705 locus (AID 930); details: HeLa EGFP-705 splicing reporter, GFP fluorescence, 48 h; series mostly up to 46.1 µM;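 note: HeLa cells stably expressing the EGFP-705 splicing reporter; GFP fluorescence per well restored by corrected splicing of the IVS2-705 intron in EGFP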
# Method in brief: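 First, HeLa EGFP-705 cells are seeded at 500/well in Optimem with 2% FCS and left overnight. Next, compound or DMSO is added for 2 days. Finally wells are laser-scanned and total peak GFP intensity scored.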
smiles,measurement,setting,value
CC(N)C(=O)NCC(=O)NC1CSSCC(C(=O)O)NC(=O)C(CO)NC(=O)C(C(C)O)NC(=O)C(Cc2ccccc2)NC(=O)C(C(C)O)NC(=O)C(CCCCN)NC(=O)C(Cc2c[nH]c3ccccc23)NC(=O)C(Cc2ccccc2)NC(=O)C(Cc2ccccc2)NC(=O)C(CC(N)=O)NC(=O)C(CCCCN)NC1=O (stereo not given),Potency,[1],inactive
same,Potency,3D7,inactive
same,Potency,CP260,inactive
same,Potency,DIV14,inactive
same,Potency,DIV17,inactive
same,Potency,GB4,inactive
same,Potency,ICS,inactive
same,Potency,W2,inactive
CCCCCC(=O)c1cc(CC(C(=O)OC)C(=O)OC)cc2cc(OC)c(OC)cc12,"activity change, positive = activation",[2],-51.6% [at 11.4 µM]
same,Potency,[3],inactive
CNCC(=O)NC(CCCN=C(N)N)C(=O)NC(C(=O)NC(Cc1ccc(O)cc1)C(=O)NC(C(=O)NC(Cc1cnc[nH]1)C(=O)N1CCCC1C(=O)NC(C)C(=O)O)C(C)C)C(C)C (stereo not given),Potency,[1],inactive
same,Potency,3D7,inactive
same,Potency,CP260,inactive
same,Potency,DIV14,inactive
same,Potency,DIV17,inactive
same,Potency,GB4,inactive
same,Potency,ICS,inactive
same,Potency,W2,inactive
CCOC(=O)C(CS)NCCN[C@@H](CS)C(=O)OCC (stereo not given in full),Potency,[1],inactive
same,Potency,[4],inactive
same,Potency,3D7,inactive
same,Potency,CP260,inactive
same,Potency,DIV14,inactive
same,Potency,DIV17,inactive
same,Potency,GB4,inactive
same,Potency,ICS,inactive
same,Potency,W2,inactive
CC(=O)OCC(=O)[C@@]1(O)CCC2C3CCC4=CC(=O)CC[C@]4(C)C3=CC[C@@]21C (stereo not given in full),Potency,[1],inactive
same,Potency,3D7,inactive
same,Potency,CP260,inactive
same,Potency,DIV14,inactive
same,Potency,DIV17,inactive
same,Potency,GB4,inactive
same,Potency,ICS,inactive
same,Potency,W2,inactive
COc1ccc(/C=C/C(=O)c2cccs2)cc1OC,Potency,[5],2.51 µM (active)
same,Potency,[2],inactive
same,Potency,[6],inactive
CC1(C)C=Cc2c(cc3occ(-c4ccc5c(c4)OCO5)c(=O)c3c2O)O1,Potency,[5],25.1 µM (active)
same,Potency,[2],inactive
same,outcome,[7],inactive
same,outcome,[8],inactive
CC1CC2C3CCC4=CC(=O)C=C[C@@]4(C)[C@]3(F)C(O)C[C@]2(C)[C@]1(O)C(=O)COP(=O)(O)O (stereo not given in full),Potency,[2],inactive
same,outcome,[8],inactive
CC1CCC2[C@](C)(CO)C(O)CC[C@]2(C)C12CCC(CO)(CCO)O2 (stereo not given in full),Potency,[5],inactive
same,Potency,[6],inactive
CC(=O)OC1CCC2(C)C(=CCC3C2CCC2(C)C3C[C@@H]3O[C@]32C(C)=O)C1 (stereo not given in full),Potency,[5],inactive
same,Potency,[6],inactive
CC(=O)OCC1=C(C(=O)O)N2C(=O)C(NC(=O)Cc3ccccc3)C2SC1 (stereo not given),Potency,[1],inactive
same,Potency,[4],inactive
same,Potency,3D7,inactive
same,Potency,CP260,inactive
same,Potency,DIV14,inactive
same,Potency,DIV17,inactive
same,Potency,GB4,inactive
same,Potency,ICS,inactive
same,Potency,W2,inactive
CC(C)CC(NC(=O)C(COC(C)(C)C)NC(=O)C(Cc1ccc(O)cc1)NC(=O)C(CO)NC(=O)C(Cc1c[nH]c2ccccc12)NC(=O)C(Cc1cnc[nH]1)NC(=O)C1CCC(=O)N1)C(=O)NC(CCCN=C(N)N)C(=O)N1CCCC1C(=O)NNC(N)=O (stereo not given),Potency,[1],inactive
same,Potency,3D7,inactive
same,Potency,DIV14,inactive
same,Potency,DIV17,inactive
same,Potency,GB4,inactive
same,Potency,ICS,inactive
same,Potency,W2,inactive
Cc1ccc2oc(-c3ccccc3)cc(=O)c2c1,Potency,[6],inactive
COc1ccc(-c2oc3cc(OC)ccc3c(=O)c2O)cc1,Potency,[6],inactive
NCCCC(N)CC(=O)NC1CNC(=O)C(C2CC(O)N=C(N)N2)NC(=O)/C(=C/NC(N)=O)NC(=O)C(CO)NC(=O)C(CO)NC1=O (stereo not drawn) (ξβ3hOrn-[Dap]SS[ΔAla(Z-3-ureido)][X2]; lactam 1-C; configuration not given here),Potency,[1],inactive
same,Potency,[4],inactive
same,Potency,3D7,inactive
same,Potency,CP260,inactive
same,Potency,GB4,inactive
same,Potency,W2,inactive
C[C@H]1O[C@@H](O[C@H]2[C@@H](O)C[C@H](O[C@H]3[C@@H](O)C[C@H](O[C@H]4CC[C@]5(C)C6CC[C@]7(C)[C@@H](C8=CC(=O)OC8)CC[C@]7(O)C6CC[C@@H]5C4)O[C@@H]3C)O[C@@H]2C)C[C@H](O)[C@@H]1O (stereo not given in full),Potency,[5],inactive
same,Potency,[6],inactive
COc1ccc2c(=O)c(-c3ccccc3)coc2c1,Potency,[6],inactive
C[N+]1(C)C2CCC1CC(OC(=O)C(O)c1ccccc1)C2 (stereo not given),Potency,[5],inactive
same,outcome,[7],inactive
same,outcome,[8],inactive
O=C1/C(=C\c2cccs2)CCC/C1=C/c1cccs1,Potency,[1],inactive
same,Potency,[4],inactive
same,Potency,3D7,inactive
same,Potency,CP260,inactive
same,Potency,DIV14,inactive
same,Potency,GB4,inactive
same,Potency,ICS,inactive
O=C(/C=C/c1ccc(O)cc1)c1c(O)cc(O)cc1O,Potency,[5],7.94 µM (active)
same,Potency,[2],inactive
same,Potency,[6],inactive
c1ccc(-c2csc(-c3nc4ccccc4[nH]3)n2)cc1,Potency,[5],1.26 µM (active)
same,Potency,[2],inactive
CCC(C)C1NC(=O)C(Cc2ccc(O)cc2)NC(=O)C(N)CSSCC(C(=O)N2CCCC2C(=O)NC(CC(C)C)C(=O)NCC(N)=O)NC(=O)C(CC(N)=O)NC(=O)C(CCC(N)=O)NC1=O (stereo not given),Potency,3D7,inactive
same,Potency,CP260,inactive
same,Potency,DIV14,inactive
same,Potency,DIV17,inactive
same,Potency,GB4,inactive
same,Potency,ICS,inactive
same,Potency,W2,inactive
CCC1NC(=O)C(NC(=O)c2ncccc2O)C(C)OC(=O)C(c2ccccc2)NC(=O)C2CC(=O)CCN2C(=O)C(Cc2ccccc2)N(C)C(=O)C2CCCN2C1=O (stereo not given),Potency,[1],inactive
same,Potency,[4],inactive
same,Potency,3D7,inactive
same,Potency,CP260,inactive
CC(C)C[C@H](NC(=O)[C@@H](Cc1c[nH]c2ccccc12)NC(=O)[C@@H](Cc1ccc(O)cc1)NC(=O)[C@@H](CO)NC(=O)[C@@H](Cc1c[nH]c2ccccc12)NC(=O)C(Cc1cnc[nH]1)NC(=O)C1CCC(=O)N1)C(=O)N[C@@H](CCCN=C(N)N)C(=O)N1CCC[C@@H]1C(=O)NCC(N)=O (stereo not given in full),Potency,[1],inactive
same,Potency,[4],inactive
same,Potency,3D7,inactive
same,Potency,CP260,inactive
same,Potency,DIV14,inactive
same,Potency,DIV17,inactive
same,Potency,GB4,inactive
same,Potency,ICS,inactive
same,Potency,W2,inactive
